Measurements taken from PubChem BioAssay (EPA / NIEHS).
“And” between values parts separate entries of the source, which are not always exact repeats. Identical values can stand only once. Records with an inconclusive call do not appear. More than one record can exist for a structure, and the calls need not agree. The source made the active and inactive calls. How the source made its calls: active means hit-call score of the fitted dose curve at least 0.9, where 1 is the maximum; inconclusive means response in the unintended direction; inactive means score below 0.9.

Experiments:
[1] = target: Cellular tumor antigen p53 (Homo sapiens) (UniProt P04637); experiment: TOX21_p53_BLA_p3_ratio: Tox21 HCT-116 p53 Agonism Beta-lactamase Assay, Ratio, Phase 3 (AID 2283596)
Sequence of Cellular tumor antigen p53 (Homo sapiens) (P04637 whole entry, looked up): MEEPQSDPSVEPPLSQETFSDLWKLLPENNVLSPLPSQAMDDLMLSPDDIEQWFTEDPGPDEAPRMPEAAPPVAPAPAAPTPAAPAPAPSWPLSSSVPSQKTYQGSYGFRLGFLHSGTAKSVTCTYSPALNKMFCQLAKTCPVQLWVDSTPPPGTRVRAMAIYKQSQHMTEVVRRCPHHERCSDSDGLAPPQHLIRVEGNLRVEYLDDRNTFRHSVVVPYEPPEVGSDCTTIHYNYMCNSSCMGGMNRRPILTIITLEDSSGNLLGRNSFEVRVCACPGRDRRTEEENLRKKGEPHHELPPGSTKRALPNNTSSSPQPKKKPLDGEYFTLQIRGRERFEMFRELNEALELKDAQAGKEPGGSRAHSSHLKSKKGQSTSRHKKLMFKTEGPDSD
How it was run: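 HCT116 p53-bla cells (4000/well) given compound in DMSO (217-fold dilution) after 5 h, incubated 16 h at 37C. CCF4-AM substrate 2 h at room temperature; 460/530 nm emission ratio, gain fitted against DMSO.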

[2] = TOX21_p53_BLA_p4_viability: Viability Assessment in the Tox21 HCT-116 p53 Agonism Beta-lactamase Assay, Phase 4 (AID 2283597);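 further: hits lower the luminescence signal meaning cytotoxicity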
How it was run: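 HCT-116 p53-bla cells, 4000/well, dosed after 5 h attachment and incubated 16 h at 37 °C, 5% CO2. Viability from CellTiter-Glo ATP luminescence after 30 min at room temperature, taken after the beta-lactamase read; loss of signal indicates cytotoxicity.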

[3] = target: Cellular tumor antigen p53 (Homo sapiens) (UniProt P04637); experiment: TOX21_p53_BLA_p5_ratio: Tox21 HCT-116 p53 Agonism Beta-lactamase Assay, Ratio, Phase 5 (AID 2283599)
How it was run: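 Beta-lactamase reporter ratio (blue 460 nm over green 530 nm, 405 nm excitation) after 2 h CCF4-AM loading, in HCT-116 cells exposed 16 h at 37 C to compounds pinned at 217-fold dilution. Increases relative to DMSO baseline scored.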

[4] = TOX21_p53_BLA_p5_viability: Viability Assessment in the Tox21 HCT-116 p53 Agonism Beta-lactamase Assay, Phase 5 (AID 2283600)
How it was run: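 HCT-116 p53 beta-lactamase reporter cells, 4000/well, were exposed to compound (pin transfer, 217-fold dilution) for 16 hours at 37C. Cellular ATP was read by CellTiter-Glo luminescence after 30 min at room temperature.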

[5] = target: Cellular tumor antigen p53 (Homo sapiens) (UniProt P04637); experiment: TOX21_p53_BLA_p4_ratio: Tox21 HCT-116 p53 Agonism Beta-lactamase Assay, Ratio, Phase 4 (AID 2283601)
How it was run: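 Signal is the blue/green (460nm/530nm) ratio of cleaved versus uncleaved CCF4-AM substrate, read after 2 h substrate loading. Cells were HCT116 carrying the p53-responsive beta-lactamase reporter, dosed 16 h at 37C, 5% CO2; CellTiter-Glo measured in parallel.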

[6] = Tanguay_ZF_120hpf_YSE_legacy: (Legacy) Oregon State University Tanguay Lab 120 Hour Post-fertilization zebrafish Assay for Yolk Sac Edema (AID 2283634);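 on AC50: actives raise the incidence of yolk sac edema above the DMSO baseline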
How it was run: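 Dechorionated Tropical 5D wild-type zebrafish embryos were exposed statically, one per well, from 6 to 120 hpf at 28C in 0.64% DMSO. Yolk sac edema was scored present/absent by brightfield at 120 hpf, and dead embryos were excluded.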

[7] = Tanguay_ZF_120hpf_AXIS_legacy: (Legacy) Oregon State University Tanguay Lab 120 Hour Post-fertilization zebrafish Assay for Body Axis Malformation (AID 2283635);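 on AC50: potency for an increased fraction of larvae scored with body axis malformation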
How it was run: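 Dechorionated wild-type Tropical 5D zebrafish embryos, one per well, statically exposed from 6 hpf to 120 hpf at 28C in 0.64% DMSO final. Body axis malformation scored present/absent by brightfield microscopy at 120 hpf; dead embryos excluded.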

[8] = Tanguay_ZF_120hpf_EYE_legacy: (Legacy) Oregon State University Tanguay Lab 120 Hour Post-fertilization zebrafish Assay for Eye Malformation (AID 2283636)
How it was run: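 Read-out is binary presence or absence of eye malformation, scored by brightfield microscopy at 120 hpf. Single larvae were exposed from 6 hpf in embryo medium containing 0.64% DMSO, with DMSO as baseline.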

[9] = Tanguay_ZF_120hpf_MORT_legacy: (Legacy) Oregon State University Tanguay Lab 120 Hour Post-fertilization zebrafish Assay for Mortality (AID 2283633);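 on AC50: fitted as increase in binary mortality versus DMSO negative control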
How it was run: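 Dechorionated Tropical 5D wild-type zebrafish embryos, one per well from 6 hpf, static exposure in 0.64% DMSO at 28C until 120 hpf. Mortality scored as binary by brightfield microscopy at 24 and 120 hpf.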

[10] = Tanguay_ZF_120hpf_SNOU_legacy: (Legacy) Oregon State University Tanguay Lab 120 Hour Post-fertilization zebrafish Assay for Snout Malformation (AID 2283637)
How it was run: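 Snout malformation read as a yes/no call on brightfield images of 120 hpf larvae (Tropical 5D strain). Static exposure began at 6 hpf on dechorionated embryos in 0.64% DMSO, with gain of signal analysed versus DMSO controls.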

Measured: AC50

CCCCOC(=O)c1ccc(O)cc1
active: [6] 51.7 µM | [7] 45.1 µM | [8] 41.1 µM
not listed: [9] | [10]
inactive: all other assays above

CC(C)(C)c1csc(-c2cc3cc(OCc4ccccc4CC(=O)O)ccc3o2)n1
active: [1] 27.9 µM | [2] 46.1 µM | [3] 47 µM | [5] 49.9 µM
inactive: [4] | [6] | [7] | [8]

CC(C)(c1cc(Br)c(O)c(Br)c1)c1cc(Br)c(O)c(Br)c1
inactive: [6] | [7] | [8] | [10]
active: [1] 50.4 µM and 63.7 µM and 58.5 µM | [2] 34.3 µM and 46 µM | [3] 67.7 µM and 76.3 µM and 65.8 µM | [4] 44 µM and 57 µM and 63.6 µM | [5] 58.8 µM and 71.4 µM and 63.2 µM | [9] 4.89 µM

Cc1cc(F)ccc1-c1cc(N2CC[C@@H](O)[C@H]2CO)ncc1N(C)C(=O)C(C)(C)c1cc(C(F)(F)F)cc(C(F)(F)F)c1
active: [1] 45.3 µM | [2] 27.3 µM | [3] 36 µM | [4] 23.7 µM | [5] 26.4 µM
inactive: [6] | [7] | [8]

CCCOC(=O)c1cc(O)c(O)c(O)c1
not listed: [9] | [10]
inactive: all other assays above

NC(=O)c1nc(-c2cccc(-c3cc(F)ccc3OCC(F)(F)C(F)(F)F)c2)n[nH]1
active: [1] 87.4 µM | [2] 70.5 µM | [3] 86.6 µM | [4] 72.7 µM | [5] 86.3 µM | [6] 26.8 µM | [7] 25.9 µM | [8] 9.38 µM | [10] 25.8 µM

O=C(O)Cc1cc(I)c(Oc2ccc(O)c(I)c2)c(I)c1
active: [1] 1.64 µM and 8.48 µM | [2] 19 µM and 5.82 µM | [3] 1.95 µM and 16.7 µM | [4] 21.8 µM | [5] 3.33 µM and 5.61 µM | [7] 0.0871 µM | [10] 0.0814 µM
inactive: [4] | [6] | [8]

OCCO
not listed: [10]
inactive: all other assays above

O=c1ccc2ccccc2o1
not listed: [9]
inactive: all other assays above

Cc1cccc2ccccc12
not listed: [10]
inactive: all other assays above

CCCCCCCCOC(=O)c1cc(O)c(O)c(O)c1
active: [1] 36.8 µM | [2] 32.9 µM | [3] 63.3 µM | [4] 42.6 µM | [5] 62.6 µM | [9] 8.13 µM
inactive: [6] | [7] | [8]

CC/C(=C(/CC)c1ccc(O)cc1)c1ccc(O)cc1
inactive: [2] | [4] | [6] | [7]
active: [1] 11.8 µM and 14 µM | [2] 46 µM | [3] 17.3 µM and 4.28 µM | [4] 75.1 µM | [5] 38.3 µM and 8.57 µM | [9] 10.8 µM

Oc1ccccc1
not listed: [9]
inactive: all other assays above

Cc1cn([C@H]2C[C@H](N=[N+]=[N-])[C@@H](CO)O2)c(=O)[nH]c1=O
not listed: [9] | [10]
inactive: all other assays above

c1ccc2n[nH]nc2c1
inactive: all assays above

Cc1ncc(CO)c(CO)c1O
not listed: [9]
inactive: all other assays above

CN1C(=O)N(c2ccccc2Br)Cc2cnc(Nc3ccc4c(c3)OCC(CO)O4)nc21 (centres undefined)
inactive: [4]
active: [1] 13.8 µM | [2] 46.1 µM | [3] 13.6 µM | [5] 14.2 µM | [6] 3.4 µM | [7] 2.03 µM | [8] 3.44 µM | [10] 2.27 µM

O=C1CCC(C2CCCCC2)CC1
not listed: [10]
inactive: all other assays above

CC(C)(C)c1cc(/C=C2\SC(N)=NC2=O)cc(C(C)(C)C)c1O
inactive: [1] | [6] | [8] | [10]
active: [2] 84.4 µM | [3] 90.1 µM | [4] 76.4 µM | [5] 62.3 µM | [9] 25.5 µM

O=C(Nc1ccc(Cl)cc1)Nc1ccc(Cl)c(Cl)c1
active: [1] 5.76 µM and 4.62 µM and 6.38 µM | [3] 6.25 µM and 12.1 µM | [5] 4.01 µM and 4.85 µM and 6.48 µM
inactive: [2] | [3] | [4] | [9] | [6] | [7]

CN(C[C@@H](CC[N+]12CCC(C3CCCCC3)(CC1)CC2)c1ccc(Cl)c(Cl)c1)C(=O)c1cc(C(F)(F)F)cc(C(F)(F)F)c1
inactive: [6] | [7] | [8]
active: [1] 87 µM | [2] 14.8 µM | [3] 77.8 µM | [4] 46.8 µM | [5] 27.5 µM | [9] 25.5 µM

CCN(Cc1cccnc1)C(=O)c1cccc(Cl)c1[C@]1(C)C(=O)N(Cc2ccc(OC)cc2OC)c2ccc(Cl)cc21
active: [1] 40.9 µM | [3] 52.1 µM | [5] 44.5 µM
inactive: [2] | [4] | [6] | [7]

CCCCCCCCOc1ccc(C(=O)c2ccccc2)c(O)c1
not listed: [10]
inactive: all other assays above

CCN(Cc1cccc(S(=O)(=O)O)c1)c1ccc(C(=C2C=CC(=[N+](CC)Cc3cccc(S(=O)(=O)O)c3)C=C2)c2ccccc2S(=O)(=O)[O-])cc1
active: [2] 35.5 µM
not listed: [10]
inactive: all other assays above

CC[C@@H]1C[C@H](N(Cc2cc(C(F)(F)F)cc(C(F)(F)F)c2)C(C)=O)c2cc(C(F)(F)F)ccc2N1C(=O)OC(C)C
not listed: [9] | [10]
inactive: all other assays above

NCc1cccc(C2CCN(C(=O)c3ccc(C#Cc4ccccc4F)o3)CC2)c1
inactive: [4] | [6] | [7] | [8]
active: [1] 86.8 µM | [2] 65.6 µM | [3] 82.9 µM | [5] 84.4 µM

COc1cc(C(=O)NC2CCN(C)CC2)ccc1Nc1ncc2c(n1)N(C1CCCC1)CC(F)(F)C(=O)N2C
active: [1] 70.1 µM | [2] 42.9 µM | [3] 0.00396 µM | [4] 68.8 µM | [5] 0.00404 µM | [9] 24.4 µM | [7] 9.69 µM | [8] 10.1 µM
inactive: [6]

CC(O)CC(C)(C)O (centres undefined)
not listed: [10]
inactive: all other assays above

O=CCCCC=O
active: [1] 69.9 µM and 37 µM
inactive: all other assays above

Cc1c2ccccc2c(C)c2c1ccc1ccccc12
inactive: [2] | [3] | [4] | [6] | [7] | [8] | [10]
active: [1] 29.5 µM and 52.5 µM | [2] 56.3 µM | [3] 41.7 µM | [5] 43.2 µM and 30.5 µM

COc1ccc2cc(S(=O)(=O)N[C@H](CC(=O)N[C@H](Cc3ccc(CN4[C@H](C)CCC[C@@H]4C)cc3)C(=O)N(C)C(C)C)c3ccc4c(c3)OCO4)ccc2c1
inactive: [1] | [6] | [7] | [8]
active: [2] 60.6 µM | [3] 71.9 µM | [4] 56.7 µM | [5] 72.1 µM

O=c1c(-c2ccc(O)cc2)coc2cc(O)cc(O)c12
active: [9] 26.1 µM
inactive: all other assays above

CO[C@H]1/C=C/O[C@@]2(C)Oc3c(C)c(O)c4c(O)c(c(/C=N/N5CCN(C)CC5)c(O)c4c3C2=O)NC(=O)/C(C)=C\C=C\[C@H](C)[C@H](O)[C@@H](C)[C@@H](O)[C@@H](C)[C@H](OC(C)=O)[C@@H]1C
not listed: [9] | [10]
inactive: all other assays above

CN(C)C(=O)C1(N2CCCCC2)CCN(CC[C@@]2(c3ccc(Cl)c(Cl)c3)CN(C(=O)c3ccccc3)CCO2)CC1
inactive: [6] | [7] | [8] | [10]
active: [1] 82.3 µM | [2] 34 µM | [3] 82 µM | [4] 74.6 µM | [5] 48.5 µM | [9] 16.4 µM
